Results taken from PubChem BioAssay.
Activity calls are given as the source filed them.

test system: XIP peptide (Xip251-270) binding; assay: small-molecule binders of XIP peptide, primary screen, biochemical, small-molecule microarray, fluorescence 635/667 nm, 0.1 µg/mL protein (AID 1182); details: fluorescent protein binding, 635 nm, higher = more signal, called active from +8 up or from −8 down

Composite z-score, inactive:
CCC=CCCC(OC(=O)c1ccc(Br)cc1)C1=CCCCC1=O (stereo unspecified) 0.84
COc1ccc(O[C@H]2C=C[C@@H](c3ccccc3)O[C@@H]2CON=C2[C@H]3CCn4c(=O)n(-c5ccccc5)c(=O)n4[C@H]3[C@H](O)[C@@H]3O[C@H]23)cc1 -0.454
CC(C)CON=C1[C@H]2CCn3c(=O)n(Cc4cc5c(cc4Cl)OCO5)c(=O)n3[C@H]2[C@H](O)[C@@H]2O[C@H]12 0.26
CCOC(=O)NN=C1C[C@@H](O)[C@@H](O)[C@@H]2[C@@H]3C(=O)N([C@@H](C)c4ccccc4)C(=O)[C@@H]3CC[C@H]12 0.0004
O=C1C[C@@H](O)[C@@H](O)[C@@H]2[C@@H]3C(=O)N(C[C@@H]4CCCO4)C(=O)[C@@H]3CC[C@H]12 0.195
CO[C@H]1COC(=O)[C@@H]2CCCN2C(=O)CC=C[C@@H](C)[C@H](OC)COC(=O)[C@@H](OCc2ccccc2)C=C[C@@H]1C 0.0932
CC(CCN1CCCc2nc(C)c(C)cc21)=NOC(C)CN1CCCCc2nc(C)c(C)cc21 (stereo unspecified) -0.053
C[C@@H]1CC[C@H]2C(=O)O[C@@H](Cc3ccccc3)CN2[C@H]1c1ccc(Br)cc1 0.128
COC(=O)[C@H]1O[C@@H](c2c(OC)c(OC)c(C)c(OC)c2OC)[C@H](C)[C@@H](O)[C@H]1C 0.498
CC(C)(C)N1C(=O)[C@H]2[C@H]3[C@H](O)C=CC(=O)[C@@H]3CC[C@H]2C1=O 0.127
COC(=O)CC=C[C@H](C)[C@@H](OCc1cccc(Br)c1)[C@@H](C)[C@H](OC)C1CCCCC1 0.685
O=C1C[C@@H](O)[C@@H](O)[C@@H]2[C@@H]3C(=O)N(C[C@@H]4CCCO4)C(=O)[C@@H]3CC[C@@H]12 0.74
O=C1C[C@@H](O)[C@@H](O)[C@@H]2[C@@H]3C(=O)N(Cc4ccccc4)C(=O)[C@@H]3CC[C@@H]12 0.245
CC(=O)OC[C@H]1OC(ON=CC[C@@H]2C=C[C@H](OC(C)=O)[C@@H](COC(C)=O)O2)[C@H](OC(C)=O)[C@@H](OC(C)=O)[C@@H]1OC(C)=O (stereo partly specified) -0.476
COc1ccc(O[C@H]2C=C[C@@H](c3ccccc3)O[C@@H]2CON=C(C)CCN2CCc3nc(-c4ccccc4)c(-c4ccccc4)cc3C2)cc1 0.276
O=C(C=Cc1ccc2c(c1)OCO2)c1ccc(F)cc1 -0.158
CCN1C(=O)[C@H]2[C@H]3[C@H](O)[C@H](O)CC(=NO[C@@H](C)c4cn([C@H](CO)Cc5ccccc5)nn4)[C@@H]3CC[C@H]2C1=O 1.13
C[C@H]1COC(=O)[C@@H]2CCCN2C(=O)[C@@H](C)COC(=O)[C@H](Cc2ccccc2)NC1=O -0.102
CO[C@@H]1COC(=O)CC=C[C@H](C)[C@H](OC)COC(=O)[C@H](C)NC(=O)CC=C[C@H]1C -0.436
CC(C)C[C@H](NC(=O)CCC1CC(OC(=O)NCc2cccc3ccccc23)CC2(CCCC(COC(=O)NCc3ccccc3)O2)O1)C(=O)NCC(c1ccccc1)c1ccccc1 (stereo partly specified) -0.284
Cc1ccc(S(=O)(=O)N[C@@H]2COC(=O)[C@@H](C)COC(=O)CC=C[C@H]2C)cc1 -0.21
CO[C@@H]1COC(=O)[C@@H]2CCCN2C(=O)[C@@H](C)COC(=O)CC=C[C@H]1C 0.523
CCOC(=O)[C@H](Cc1ccccc1)NC(=O)CCC1CC(OC(=O)NCCc2ccc(F)cc2)CC2(CCCC(COC(=O)NCc3ccccc3)O2)O1 (stereo partly specified) 0.501
CC(C)=CCCC(C)=CCON=C1C[C@@H](O)[C@@H](O)[C@@H]2[C@@H]3C(=O)N(c4cccc(Oc5ccccc5)c4)C(=O)[C@@H]3CC[C@@H]12 0.188
CCOC(=O)[C@H](CC(C)C)NC(=O)CCC1CC(OC(=O)NCCc2ccc(F)cc2)CC2(CCCC(COC(=O)NCCc3ccccc3OC)O2)O1 (stereo partly specified) 0.742
CC(C)CON=C1C[C@@H](O)[C@@H](O)[C@@H]2[C@@H]3C(=O)N(C4CCCCC4)C(=O)[C@@H]3CC[C@@H]12 0.376
CCc1cc2c(nc1CC)CCN(CCC(C)=NO[C@H](C)c1cn([C@H](CO)Cc3ccccc3)nn1)C2 0.076
CC(C)(C)N1C(=O)[C@H]2[C@H]3[C@H](O)[C@H](O)CC(=O)[C@H]3CC[C@H]2C1=O 0.596
COC(=O)CC=C[C@@H](C)[C@@H](C=NO[C@@H]1O[C@H](COC(C)=O)[C@@H](OC(C)=O)[C@H](OC(C)=O)[C@H]1OC(C)=O)NS(=O)(=O)c1ccc(C)cc1 -0.0076
C[C@@H](c1ccccc1)N1C(=O)[C@H]2[C@H]3[C@H](O)[C@H](O)CC(=O)[C@H]3CC[C@H]2C1=O -0.286
CC(=O)O[C@H]1C2=CO[C@H](C)[C@H]3[C@H]4C5=C([C@H](O)[C@H]6O[C@H]6C5=O)[C@H](OC4C)[C@@]23C(=O)[C@@H]2O[C@@H]21 (stereo partly specified) 0.533
O=C(NN=C1C[C@@H](O)[C@@H](O)[C@@H]2[C@@H]3C(=O)N(C[C@@H]4CCCO4)C(=O)[C@@H]3CC[C@@H]12)OCc1ccccc1 1.77
C=COC[C@@H]1CN2[C@@H](CC[C@@H](C)[C@@H]2c2ccc(Br)cc2)C(=O)O1 -0.0657
CC(C)CON=C1C[C@@H](O)[C@@H](O)[C@@H]2[C@@H]3C(=O)N(C[C@@H]4CCCO4)C(=O)[C@@H]3CC[C@@H]12 -0.0867
CC(C)(C)N1C(=O)[C@H]2[C@H]3[C@H](O)[C@H](O)CC(=NOCc4ccccc4)[C@H]3CC[C@H]2C1=O 0.082
CCOC(=O)CCN1C(=O)[C@H]2[C@H]3[C@H](O)[C@H](O)CC(=NOCc4ccccc4)[C@H]3CC[C@H]2C1=O -0.207
